Screening data (PubChem)
Tau fibril ThT – tau fibrillization inhibition (ThT binding) | recombinant tau K18 P301L, heparin-induced fibrillization, ThT fluorescence | P10636 | actives 2.1% (n = 270,000) | AID 1460 | Potency, µM (titrated, usually from 57.4 µM), for inactives: at the highest dose activity, negative = inhibition, actives largely listed as inhibitors; further: nearly all actives have a fitted effect of over 55% in size
Target sequence (P10636 561-689 P618L limits assumed): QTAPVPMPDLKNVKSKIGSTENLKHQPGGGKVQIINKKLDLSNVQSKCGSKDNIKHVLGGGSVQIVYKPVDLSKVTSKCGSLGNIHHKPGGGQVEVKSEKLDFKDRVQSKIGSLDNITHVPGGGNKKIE
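Aggregation was driven by heparin (20 uM final) acting on recombinant tau […] bearing P301L in 100 mM sodium acetate pH 7; fibrils were detected with Thioflavin T.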
Tau fluor counter – counter-screen for tau fibril formation inhibitors. tau K18 P301L (four-repeat tau fragment) Alexa594 fluorescence, heparin fibrillization. Potency, µM (doses to about 57.7 µM), for inactives: at the top dose activity change, negative = decrease. actives 0.93% (n = 280,000); further: nearly all actives have a fitted effect of over 55% in size
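Human K18 P301L tau (15 uM unlabeled plus 0.24 uM Alexa 594-labeled, final) in 100 mM sodium acetate pH 7 was mixed with compound and 20 uM heparin and incubated 6 hr at 37 C.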
Tau fibril FP – blocks human tau fibril formation measured by polarization | P10636 | K18 P301L tau heparin fibrillization, Alexa594 FP, 6 h | Potency, µM (series often up to 57.7 µM), for the others: top-dose activity, negative = inhibition, most hits filed as inhibitors | actives 0.39% (n = 280,000); further: nearly all actives have a fitted effect of over 55% in size
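Quantitative HTS format: compounds meet 15 uM recombinant K18 P301L tau and Alexa 594-tau tracer in 100 mM sodium acetate pH 7; 20 uM heparin triggers fibrillization at 37 C over 6 hr; FP gives the signal.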
ALDH1A1 inh – ALDH1A1 (human) enzyme inhibition; P00352; Purified ALDH1A1, NADH fluorescence, propionaldehyde substrate; Potency, µM (highest dose often 75.3 µM), for the others: at the top dose activity, negative = inhibition, most hits filed as inhibitors; actives 7.3% (n = 220,000); AID 1030; active means well fitted inhibition curve with a large enough effect, not every such curve was filed as active; inconclusive means small, poorly fitted or top-dose-only effect, or another doubt; inactive means no such curve, though single readings can be large or run the other way;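 further: plate controls were no enzyme wells and a reference inhibitor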
HPGD inh – blocks human HPGD enzyme activity. purified HPGD, NADH fluorescence kinetic, PGE2 substrate. Potency, µM, without a hit: at the top dose activity change, negative = inhibition, most hits filed as inhibitors. P15428. actives 4.3% (n = 150,000); active means well fitted inhibition curve with a large enough effect, not every such curve was filed as active; inconclusive means small, poorly fitted or top-dose-only effect, or another doubt; inactive means no such curve, though single readings can be large or run the other way
Target sequence (P15428 whole entry, looked up): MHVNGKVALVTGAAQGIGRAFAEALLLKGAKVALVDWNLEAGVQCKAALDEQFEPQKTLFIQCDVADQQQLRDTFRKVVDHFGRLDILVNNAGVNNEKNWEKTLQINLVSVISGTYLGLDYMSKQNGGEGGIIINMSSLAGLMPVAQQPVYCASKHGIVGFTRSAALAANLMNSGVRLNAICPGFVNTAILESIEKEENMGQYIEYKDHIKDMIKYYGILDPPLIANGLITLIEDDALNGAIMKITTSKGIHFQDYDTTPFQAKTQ
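20 nM HPGD preincubated 15 min at room temperature with compound in 50 mM Tris-HCl pH 8, 0.01% Tween 20. Started with 1 mM NAD+ and 30 uM prostaglandin E2; NADH fluorescence (360/450 nm) read 5 times over 30-s intervals, last minus first.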
NPSR antagonist – antagonists of human neuropeptide S receptor cAMP signaling; Q6W5P4; CHO-NPSR cells, cAMP TR-FRET, antagonist mode; Potency, µM (titrated, usually from 38.3 µM), without a hit: at the highest dose activity change, negative = inhibition, hits mostly inhibitors; actives 1% (n = 220,000); AID 1461; further: nearly all actives have a fitted effect of over 50% in size
* marks the source's active call; other numbers are inactive results; ? = inconclusive; . = no result shown; [ ] = another dose, or the depositor's remark. Shown are actives, neighbours in structure and some others; about 9.5% of the full set was active somewhere. Unless noted, the call rests on the fitted dose curve; in most records, active means well fitted curve in the direction sought with a large enough effect; inconclusive means small, poorly fitted or top-dose-only effect, or another doubt; inactive means no such curve, though single readings can be large; an effect the other way counts as inactive or inconclusive. Unless noted, on the % scale 0 is the no-effect control and ±100 the full control effect; potency means the concentration at half of the fitted maximal effect.

SMILES	Tau fibril ThT	Tau fluor counter	Tau fibril FP	ALDH1A1 inh	HPGD inh	NPSR antagonist
C=CCn1c(CSc2nc3ccccc3s2)n[nH]c1=S	-6%	-4%	-7%	11µM*	18µM*	-5%[46.1 µM]
NC(C(=O)O)[C@H](O)C(=O)O (stereo partly specified)	11%	4%	-2%	?	.	.
Cc1ccccc1Nc1nc(-c2sc(NC(=O)c3ccccc3)nc2C)cs1	?	?	4%	20µM*	?	-6%[46.1 µM]
CC(=O)N(Cc1cc2c(C)cc(C)cc2[nH]c1=O)C1CCCCC1	-4%	-1%	1%	?	-22%	-10%[46.1 µM]
O=C(CSc1nnnn1Cc1ccccc1)NCC(=O)c1ccccc1	-6%	-3%	-2%	8.9µM*	-10%	-1%[46.1 µM]
CCC(C)/C(C)=N/NC(=O)c1ccc(CSc2nc3ccccc3s2)cc1 (stereo unspecified)	?	-13%	-5%	20µM*	20µM*	7%
CCCCNC(=S)N1CCN(C(c2ccccc2)c2ccccc2)CC1	-1%	-13%	-10%	28µM*	.	-55%
COc1ccc(C/C(C)=N/NS(=O)(=O)c2ccc(Br)cc2)cc1	-10%	-22%	-8%	2.8µM*	.	13%
Cc1cccc2sc(NC(=O)[C@@H]3CCCN3C(=O)c3cccs3)nc12	3%	-11%	-1%	-4%	.	28%[46.1 µM]
Nc1ccc(S(=O)(=O)N2CCCC2)cc1Cl	7%	2%	2%	.	.	5%
O=C(O)C1C2C=CC(O2)C1C(=O)Nc1ccccc1C(F)(F)F (stereo unspecified)	-6%	-5%	-2%	14µM*	-1%	-1%[46.1 µM]
CCN(CC)S(=O)(=O)c1ccc(OC)c(NC(=O)c2cc(C)on2)c1	3%	4%	4%	-10%	.	4%
C=CCn1c(SCC(=O)N2CCCC2)nc2cc(C(=O)NCC3CCCO3)ccc2c1=O (stereo unspecified)	-5%	-6%	-5%	?	?	-1%[46.1 µM]
COc1ccc(C2=C(C)C(=O)N(Cc3ccc(C(=O)Nc4cc(C)ccc4C)cc3)S2(=O)=O)cc1	2%	-12%	1%	.	.	.
COc1ccccc1C(=O)/C=C/c1ccc(N2CCCCC2)c([N+](=O)[O-])c1	4µM*	?	4%	6.3µM*	-11%	?
CCCC(c1nnnn1Cc1ccc(F)cc1)N1CCN(CC)CC1 (stereo unspecified)	5%	5%[2.34 µM]	-12%	22µM*	.	3%
CCOC(=O)c1c(C)[nH]c(N=Nc2ccc(OC)cc2)c1C	.	3.2µM*[quencher]	?	.	.	-20%
Cc1cc(C)nc(NS(=O)(=O)c2ccc(N/C=C/C(=O)c3ccc(Cl)c(Cl)c3)cc2)n1	-6%	-3%	0%	3%	?	-40%
Cc1cccc(Cn2c(SCC(=O)Nc3ccccc3)nc3c2c(=O)[nH]c(=O)n3C)c1	-10%	-14%	-2%	?	22µM*	-14%[46.1 µM]
CCOC(=O)c1c(NC(=O)CSc2ncn[nH]2)sc(C)c1C	-9%	-12%	0%	25µM*	-14%	-25%[46.1 µM]
CCn1c(SCc2ccc(F)cc2Cl)nc(=O)c2c(C(=O)OC)cc(C3CC3)nc21	?	-7%	-4%	.	.	.
Cc1cccc(OCc2n[nH]c(=S)o2)c1C	-12%	-5%	-9%	18µM*	.	-10%
O=c1c(CCc2ccccc2)nc2cnc(Oc3ccccc3)nc2n1C1CC1	.	.	.	11µM*	.	.
COc1ccccc1CNc1nc2ccc(C)cc2n2nnnc12	0%	-8%	-2%	.	.	.
CCc1nc(C)cn1S(=O)(=O)c1ccc(Cl)c(Cl)c1OC	5%	-10%	7%	.	.	.
SMILES	Tau fibril ThT	Tau fluor counter	Tau fibril FP	ALDH1A1 inh	HPGD inh	NPSR antagonist
COc1ccc2c(c1)N(C(=O)CSc1n[nH]c(C)n1)C(C)(C)C=C2C	6%	7%	3%	8%	-7%	2%[46.1 µM]
Clc1ccc(NNc2ccnc3cc(Cl)ccc23)cc1	3.2µM*	?	-9%	-8%	-19%	-11%[46.1 µM]
COC(=O)c1ccc([C@H]2Nc3ccc(S(=O)(=O)Nc4ccc(F)cc4)cc3[C@H]3C=CC[C@H]32)cc1	?	?	-5%	.	.	.
C=CCNc1nc(Cl)nc(Nc2ccc([N+](=O)[O-])cc2)n1	-2%	-8%	5%	2%	.	-14%
CCOC(=O)CNC(=O)Nc1ccccc1C(=O)OC	-13%	-8%	-5%	?	-12%	-14%[46.1 µM]
O=C(OCc1ccccc1Cl)c1ccc(-c2nnn(Cc3ccccc3Cl)n2)cc1	-4%	-19%	?	.	.	.
Brc1ccc(C=Nc2ccc(Nc3ccccc3)cc2)s1	10µM*	11µM*[quencher]	?	?	-21%	-18%
COCCSc1nnc(NC(=O)Cc2ccccc2OC)s1	-15%	-4%	3%	22µM*	-16%	-13%[46.1 µM]
c1ccc(-c2nc(-c3cccnc3)n[nH]2)cc1	-2%	2%	9%	1%	-13%	13%
Cc1ccc(NC(=O)CSc2nnc3ccc4ccccc4n23)cc1	-5%	-15%	-4%	.	.	.
CC(O)CSc1nc2c(c(=O)[nH]c(=O)n2C)n1CC(O)COc1ccccc1 (stereo unspecified)	-8%	2%	-3%	24µM*	.	20%
Cc1nc2nncn2c(NCc2ccc(Cl)cc2)c1C	6%	-1%	-4%	.	.	.
CCNC(=S)N1CCN(Cc2ccccc2)CC1	4%	7%	0%	16µM*	.	7%
CN1CCS/C1=C/C=C1/SC(=S)N(Cc2ccccc2)C1=O	12%	8%	6%	1µM*	-14%	4%
COc1cc(CNC(=O)c2ccc(Cn3nc(C)c(Cl)c3C)o2)cc(OC)c1	-15%	-13%	1%	-9%	-5%	-26%[46.1 µM]
O=C(c1scc2c1CCCC2)N1CCCCC1	-12%	-2%	1%	-8%	8.9µM*	-9%[46.1 µM]
CCCSC1=C(C#N)C(c2ccccc2C)CC(=O)N1 (stereo unspecified)	-9%	-1%	-6%	?	?	9%[46.1 µM]
CCOC(=O)N/N=C1/C[C@@H](O)[C@@H](O)[C@@H]2[C@H]3C(=O)N(c4ccc(F)cc4F)C(=O)[C@@H]3CC[C@H]12	-1%[11.5 µM]	-1%[11.6 µM]	1%[11.6 µM]	13%[13.5 µM]	.	.
Oc1oc(-c2ccco2)nc1C=Nc1cccc(Cl)c1	?	?	-7%	-11%	-2%	-12%[7.67 µM]
